Results on 12 compounds are retold here after ChEMBL document CHEMBL1157539, “Thousands of chemical starting points for antimalarial lead identification” (Nature, 2010).

Molecules are shown by their SMILES.

The test system of the assay is HepG2. Put plainly: GSK_TCMDC: Percent inhibition of human HepG2 cell line. Test compounds present at 10uM. Type of assay: functional.
`CCNc1cc(C(=O)N[C@@H](Cc2ccccc2)[C@H](O)CN[C@H]2CCc3ccccc32)cc(N2CCCC2=O)c1`: the Inhibition (commonly the drop in the measured response relative to a control, in per cent) was determined as 8%.
The figure for `COc1cc2ccccc2cc1CCNCCCCNCCc1cc2ccccc2cc1OC.CS(=O)(=O)O` is 100%; for `Cc1noc(C)c1-c1cccc(CNCc2cccc(-c3cccc(-c4nc5cc(C(F)(F)F)ccc5[nH]4)c3)c2)c1.O=C(O)C(F)(F)F` it is 18%.
Next, `c1ccc(Oc2ccc(Nc3ccnc4cc(-c5csc(CNCCN6CCOCC6)n5)ccc34)cc2)cc1`: 0%; `Fc1cccc(Nc2nc(NCc3ccc4ccsc4c3)nc(Nc3cccc(F)c3)n2)c1`: 0%.
Next, `CC(C)CCNC(=N)Nc1ccc(OCCCOc2ccc(NC(=N)NCCC(C)C)cc2)cc1`: 0%.
Compound `O=C(/C=C/c1ccc(Cl)c(Cl)c1)NCCCCCN1CC[C@H](NC(=O)c2sc3ccccc3c2Cl)C1` displayed an Inhibition of 26%.
Next, `CO/C(=C\C=C\c1cc2cc(Cl)c(Cl)cc2[nH]1)C(=O)NCCCN1CCN(c2cccc(CCCO)c2)CC1`: 66%; `O=C(Nc1ccc(Cl)cc1Cl)N[C@H]1CCN(CCCCCNC(=O)C2CC2c2ccc(Cl)c(Cl)c2)C1` (some centres not stated): 37%.
Next, `N#CN1CC[C@@H](OC(=O)N[C@@H]2C[C@H]2c2ccccc2)C1`: 0%.
Next, `CCCCCCN1CCN(Cc2cccc(NC(=O)c3cc4ccccc4o3)c2)CC1.O=C(O)C(F)(F)F`: 20%; `COc1cc(NC(=O)/C=C/c2cccc3cc[nH]c23)ccc1OCCN(C(C)C)C(C)C.Cl`: 11%.
